{"source": "PubChem BioAssay (Tox21)", "note": "Values without a mark were called inactive. Calls of active or inactive are those of the source. Calls follow the shape of the full dose curve. % is scaled to controls: 0 for no effect and ±100 for the full control effect; potency is read from the fitted curve at half-maximal effect."}
{"molecular_target": "Acetylcholinesterase (Homo sapiens) (UniProt P22303)", "sequence (P22303 whole entry, looked up)": "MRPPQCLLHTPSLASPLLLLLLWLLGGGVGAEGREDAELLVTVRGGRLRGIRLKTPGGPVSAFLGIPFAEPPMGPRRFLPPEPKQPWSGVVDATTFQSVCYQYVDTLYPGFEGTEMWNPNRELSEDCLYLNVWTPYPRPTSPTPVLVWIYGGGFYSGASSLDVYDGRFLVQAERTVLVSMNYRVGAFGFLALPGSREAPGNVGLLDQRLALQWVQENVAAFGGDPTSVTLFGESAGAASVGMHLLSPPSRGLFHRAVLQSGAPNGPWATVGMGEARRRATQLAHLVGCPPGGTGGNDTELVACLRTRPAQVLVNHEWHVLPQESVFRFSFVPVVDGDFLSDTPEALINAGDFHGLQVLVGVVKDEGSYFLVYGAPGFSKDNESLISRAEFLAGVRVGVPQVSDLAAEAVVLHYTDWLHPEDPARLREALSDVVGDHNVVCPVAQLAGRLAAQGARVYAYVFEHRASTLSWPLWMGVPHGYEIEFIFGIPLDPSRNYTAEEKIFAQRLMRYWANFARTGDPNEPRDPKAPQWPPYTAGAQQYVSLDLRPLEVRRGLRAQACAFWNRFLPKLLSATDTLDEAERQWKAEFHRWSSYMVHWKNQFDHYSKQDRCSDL", "experiment": "Acetylcholinesterase (AChE) small molecule antagonists: enzyme-based qHTS assay with human liver microsomes (AID 1347399); also: nearly all actives have a fitted effect of over 60% in size", "conditions": "Potency: qHTS inhibition; series mostly up to 115 µM; activity change, negative = inhibition: at the top concentration", "in_short": "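Recombinant human AChE (50 mU/mL in the enzyme mix) and human liver microsomes (0.25 mg/mL final) were preincubated with compound and NADPH (0.25 mg/mL final) for 30 min at 37 C. Acetylthiocholine/DTNB was then added; thiocholine was read colorimetrically after 10 min at room temperature.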"}
{"smiles": "Nc1ccc(Sc2ccc(N)cc2)cc1", "activity change, negative = inhibition": "-1.02%"}
{"smiles": "Oc1ccccc1Br", "activity change, negative = inhibition": "2.99%"}
{"smiles": "COc1ccc(N)cc1N", "Potency": "inactive"}
{"smiles": "CC(C)CCCCCOC(=O)c1ccccc1C(=O)OCCCCCC(C)C", "activity change, negative = inhibition": "-0.838%"}
{"smiles": "Clc1ccc(CO/N=C(\\Cn2ccnc2)c2ccc(Cl)cc2Cl)c(Cl)c1", "activity change, negative = inhibition": "-0.084% [at 53 µM]"}
{"smiles": "O=[N+]([O-])c1c2ccccc2cc2ccccc12", "activity change, negative = inhibition": "4.04%"}
{"smiles": "S=C=Nc1cccc2ccccc12", "activity change, negative = inhibition": "-5.76%"}
{"smiles": "CC(C)C(=O)Cl", "activity change, negative = inhibition": "0%"}
{"smiles": "O=C(O)c1cc[c]([Hg][Cl])cc1", "activity change, negative = inhibition": "-18.7%"}
{"smiles": "O=C/C(Cl)=C(/Cl)C(=O)O", "Potency": "inactive"}
{"smiles": "CC(=[OH+])/C=C(/C)[O-].CC(=[OH+])/C=C(\\C)[O-].CC(=[OH+])/C=C(\\C)[O-].[Al]", "activity change, negative = inhibition": "1.53%"}
{"smiles": "CCOC(=O)C1(c2ccccc2)CCN(CCC(C#N)(c2ccccc2)c2ccccc2)CC1", "activity change, negative = inhibition": "2.06% [at 53 µM]"}
{"smiles": "CCOP(=O)(NC(C)C)Oc1ccc(SC)c(C)c1", "note": "(stereo unspecified)", "Potency": "71 µM (active)"}
{"smiles": "Oc1ccc2ccc3cccc4ccc1c2c34", "activity change, negative = inhibition": "1.01%"}
{"smiles": "Nc1ccccc1C(=O)OC/C=C/c1ccccc1", "activity change, negative = inhibition": "-0.497%"}
{"smiles": "CN(CCCC(O)c1cccnc1)N=O", "note": "(stereo unspecified)", "activity change, negative = inhibition": "-0.324%"}
{"smiles": "C[C@]12CC[C@@H]3c4ccc(OC(=O)N(CCCl)CCCl)cc4CC[C@H]3[C@@H]1CC[C@@H]2O", "activity change, negative = inhibition": "-0.0105% [at 53 µM]"}
{"smiles": "COc1ccc(/C(=C/C(=O)N2CCOCC2)c2ccc(Cl)cc2)cc1OC", "activity change, negative = inhibition": "-1.16%"}
{"smiles": "CC(C)[C@H](C(=O)OC(C#N)c1cccc(Oc2ccccc2)c1)c1ccc(OC(F)F)cc1", "note": "(stereo partly specified)", "activity change, negative = inhibition": "1.45%"}
{"smiles": "O=[N+]([O-])c1ccc2ccc3cccc4ccc1c2c34", "activity change, negative = inhibition": "12.6%"}
{"smiles": "Oc1ccc(C2(c3ccc(O)cc3)c3ccccc3-c3ccccc32)cc1", "activity change, negative = inhibition": "1.69%"}
